# Data from PubChem BioAssay.
# The source made the active and inactive calls.
# Assays:
# [1] = target: NADPH oxidase 4 (Homo sapiens) (UniProt Q9NPH5); assay: NOX4-dependent H2O2 signal modulators, primary screen, NOX inhibitor project, cell-based, HEK293-NOX4, tetracycline-induced, Amplex Red fluorescence (AID 1160); details: 45 min, higher = more signal, called active from +8 up or from −8 down
# [2] = target: NADPH oxidase 5 (Homo sapiens) (UniProt Q96PH1); assay: NOX5-dependent H2O2 signal modulators, primary screen, NOX inhibitor project, cell-based, HEK293-NOX5, Amplex Red fluorescence (AID 1161); details: HEK293-NOX5, ionomycin, 45 min, higher = more signal
# [3] = A549 cell viability effects, profiling panel, calcein-AM fluorescence, 48 h, basal (AID 1162); details: higher = more signal; note: test concentration not given here
# [4] = adipocyte viability effects, profiling panel, cell-based, 3T3-L1 adipocytes, calcein-AM fluorescence, 48 h, basal (AID 1163); details: 3T3-L1 adipocytes viability, higher = more signal; note: test concentration not given here
# [5] = HepG2 cell viability effects, profiling panel, calcein-AM fluorescence, 48 h, basal (AID 1164); details: higher = more signal; note: test concentration not given here
# [6] = MM1S cell viability effects, profiling panel, calcein-AM fluorescence, 48 h, basal (AID 1165); details: higher = more signal;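 note: viability of MM1S multiple myeloma cells under basal unstimulated conditions; test concentration not given here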
# [7] = basal RPMI8226 viability, no added stimulus, profiling panel, cell-based, calcein-AM fluorescence, 48 h, PK04 Diversity Set (AID 1166); details: RPMI8226 myeloma viability, higher = more signal;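 note: cells grown under basal conditions without added stimulus; test concentration not given here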
# [8] = basal HepG2 mitochondrial membrane potential changes, profiling panel, cell-based, JC-1 fluorescence, 24 h, 100 nL compound (AID 1167); details: higher = more signal; note: test concentration not given here
# [9] = basal 3T3-L1 adipocyte mitochondrial potential changes, profiling panel, cell-based, JC-1 fluorescence, 3T3-L1 adipocytes, 24 h, 100 nL compound (AID 1168); details: JC-1 mitochondrial fluorescence, higher = more signal, called active from +8 up or from −8 down; note: test concentration not given here
# [10] = basal RPMI8226 mitochondrial membrane potential changes, profiling panel, cell-based, JC-1 fluorescence, 24 h, 100 nL compound (AID 1169); details: RPMI8226 myeloma, JC-1 mitochondrial potential fluorescence, higher = more signal; note: test concentration not given here
# [11] = basal MM1S mitochondrial membrane potential changes, profiling panel, cell-based, JC-1 fluorescence, 24 h, 100 nL compound (AID 1170); details: higher = more signal; note: test concentration not given here
# [12] = A549 lung cancer cell viability effects, profiling panel, resazurin fluorescence, 24 h, PK04 Diversity Set (AID 1171); details: higher = more signal, called active from +8 up or from −8 down; note: test concentration not given here
# [13] = HepG2 liver cancer cell viability effects, profiling panel, resazurin fluorescence, 24 h, PK04 Diversity Set (AID 1172); details: higher = more signal; note: test concentration not given here
# [14] = basal S. cerevisiae growth modulation, no modifier, primary screen, OD600, strain BY4716, 24 h, basal condition (AID 1173); details: OD600, 24 h, higher = more signal, called active from +8 up or from −8 down
# [15] = MM1S myeloma cell viability, profiling panel, resazurin fluorescence, basal, 24 h, PK04 Diversity Set (AID 1174); details: higher = more signal, called active from +8 up or from −8 down;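 note: MM1S multiple myeloma cell line; test concentration not given here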
# [16] = target: Dihydroorotate dehydrogenase (quinone), mitochondrial (Plasmodium falciparum (isolate 3D7)) (UniProt Q08210); assay: PfDHODH enzyme inhibitors, primary screen, biochemical, C-terminal His tag, absorbance 600 nm (AID 1175); details: DCIP absorbance 600 nm, higher = more signal, called active from +8 up or from −8 down;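 note: recombinant parasite enzyme with a five histidine tag at its C terminus; test concentration not given here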
# [17] = S. cerevisiae RM11-1a growth modifiers, primary screen, strain RM11-1a, OD600, basal, 24 h (AID 1177); details: OD600, 24 h, higher = more signal, called active from +8 up or from −8 down;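 note: cultures grown under basal conditions with no added stressor; test concentration not given here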
# [18] = E. coli acrAB mutant growth effects, primary screen, E. coli filamentation inducers, strain DRC39, OD650, 24 h (AID 1178); details: higher = more signal, called active from +8 up or from −8 down;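 note: growth measured as culture turbidity by optical density at 650 nm; test concentration not given here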
# [19] = E. coli acrAB mutant growth effects, primary screen, E. coli filamentation inducers, strain DRC39, OD650, 48 h (AID 1179);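 note: screen aims at cell division blockers that make cells filament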; details: E. coli DRC39 delta-acrAB growth, higher = more signal, called active from +8 up or from −8 down
# [20] = RPMI8226 myeloma cell viability, profiling panel, resazurin fluorescence, basal, 24 h, PK04 Diversity Set (AID 1180); details: higher = more signal;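 note: RPMI8826 multiple myeloma cell line at 5000 cells per well; test concentration not given here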
# Dihydroorotate dehydrogenase (quinone), mitochondrial (Plasmodium falciparum (isolate 3D7)), sequence (Q08210 whole entry, looked up): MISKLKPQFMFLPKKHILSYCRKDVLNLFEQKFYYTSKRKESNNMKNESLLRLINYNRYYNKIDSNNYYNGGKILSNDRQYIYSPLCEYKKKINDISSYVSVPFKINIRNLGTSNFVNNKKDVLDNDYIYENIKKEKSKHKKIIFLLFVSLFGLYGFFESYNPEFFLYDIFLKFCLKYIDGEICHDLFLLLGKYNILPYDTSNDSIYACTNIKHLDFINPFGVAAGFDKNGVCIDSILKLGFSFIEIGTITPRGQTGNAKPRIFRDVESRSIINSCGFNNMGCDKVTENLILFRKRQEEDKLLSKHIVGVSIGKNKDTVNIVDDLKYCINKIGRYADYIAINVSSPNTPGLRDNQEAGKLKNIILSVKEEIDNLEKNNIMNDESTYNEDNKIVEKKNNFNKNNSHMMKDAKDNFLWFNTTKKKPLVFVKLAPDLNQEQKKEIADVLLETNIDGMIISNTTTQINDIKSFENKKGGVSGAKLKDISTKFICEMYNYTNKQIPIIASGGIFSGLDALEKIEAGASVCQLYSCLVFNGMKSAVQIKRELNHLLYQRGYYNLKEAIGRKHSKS
# NADPH oxidase 4 (Homo sapiens), sequence (Q9NPH5 whole entry, looked up): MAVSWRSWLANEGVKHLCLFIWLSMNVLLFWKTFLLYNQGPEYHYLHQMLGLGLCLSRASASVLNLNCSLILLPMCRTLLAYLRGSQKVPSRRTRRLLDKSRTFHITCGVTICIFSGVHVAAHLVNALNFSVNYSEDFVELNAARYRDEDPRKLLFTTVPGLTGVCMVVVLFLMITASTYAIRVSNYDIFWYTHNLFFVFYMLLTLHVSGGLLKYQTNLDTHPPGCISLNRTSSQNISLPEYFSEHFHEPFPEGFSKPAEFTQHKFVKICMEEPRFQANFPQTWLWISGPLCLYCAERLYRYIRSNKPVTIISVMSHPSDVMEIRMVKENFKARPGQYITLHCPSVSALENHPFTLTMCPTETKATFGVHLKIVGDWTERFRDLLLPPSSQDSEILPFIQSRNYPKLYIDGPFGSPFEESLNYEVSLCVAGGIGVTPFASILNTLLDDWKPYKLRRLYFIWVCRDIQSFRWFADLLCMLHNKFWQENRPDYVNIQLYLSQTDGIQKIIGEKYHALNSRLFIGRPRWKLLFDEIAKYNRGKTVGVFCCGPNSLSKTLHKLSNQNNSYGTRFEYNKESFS
# NADPH oxidase 5 (Homo sapiens), sequence (Q96PH1 whole entry, looked up): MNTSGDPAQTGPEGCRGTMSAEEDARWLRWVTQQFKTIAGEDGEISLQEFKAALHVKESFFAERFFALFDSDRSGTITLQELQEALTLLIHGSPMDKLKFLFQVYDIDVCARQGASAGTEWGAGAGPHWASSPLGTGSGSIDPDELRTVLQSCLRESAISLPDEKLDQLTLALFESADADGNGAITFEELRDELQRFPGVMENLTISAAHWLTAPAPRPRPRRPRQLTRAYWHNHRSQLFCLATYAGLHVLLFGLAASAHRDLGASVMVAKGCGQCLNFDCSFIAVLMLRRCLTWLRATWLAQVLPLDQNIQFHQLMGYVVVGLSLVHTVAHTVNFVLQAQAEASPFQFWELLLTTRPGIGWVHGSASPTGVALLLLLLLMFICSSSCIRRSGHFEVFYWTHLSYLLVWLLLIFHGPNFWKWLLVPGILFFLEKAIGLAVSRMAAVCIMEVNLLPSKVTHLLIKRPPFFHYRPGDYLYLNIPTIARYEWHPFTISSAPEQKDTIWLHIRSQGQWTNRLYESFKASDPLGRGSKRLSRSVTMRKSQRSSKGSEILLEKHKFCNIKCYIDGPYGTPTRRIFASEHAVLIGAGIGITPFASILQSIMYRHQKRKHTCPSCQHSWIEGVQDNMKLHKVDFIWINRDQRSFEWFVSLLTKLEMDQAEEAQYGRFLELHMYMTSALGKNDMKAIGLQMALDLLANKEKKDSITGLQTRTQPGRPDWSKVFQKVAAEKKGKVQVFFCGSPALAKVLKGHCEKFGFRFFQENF
SMILES,z-score [1],z-score [2],z-score [3],z-score [4],z-score [5],z-score [6],z-score [7],z-score [8],z-score [9],z-score [10],z-score [11],z-score [12],z-score [13],z-score [14],z-score [15],composite z-score [16],z-score [17],z-score [18],z-score [19],z-score [20]
C=CCN1C(=O)[C@@]2(O[C@@H](CCn3cc(CCO)nn3)[C@H]([Si](C)(C)c3ccc(OC)cc3)[C@H]2C)c2cc(NC(=O)c3ccc(OC)cc3)ccc21,1.45 (inactive),0.367,-0.0183,1.2,-0.408,-2.91,-3.3,0.978,0.659 (inactive),-0.925,0.212,-1.27 (inactive),-0.322,-4.11 (inactive),-1.55 (inactive),-0.118 (inactive),0.901 (inactive),1.55 (inactive),1 (inactive),-1.51
[N-]=[N+]=NCc1ccccc1C[C@]1(C(=O)NCc2ccccc2)N=C(c2ccc(OCCCO)cc2)O[C@H]1c1ccccc1,1.24 (inactive),0.0397,-2.79,0.457,-2.82,-2.07,-2.78,0.671,0.371 (inactive),-0.819,-1.6,0.225 (inactive),0.643,2.86 (inactive),-0.295 (inactive),2.37 (inactive),4.01 (inactive),3.49 (inactive),1.24 (inactive),-0.29
CC(C)C(=C=CC[C@@H](O)c1ccc(CO)o1)CCO,1.64 (inactive),1.49,2.76,-0.266,0.719,0.288,0.889,0.919,0.556 (inactive),0.304,0.501,1.37 (inactive),1.32,-1.13 (inactive),1.07 (inactive),-0.669 (inactive),-0.332 (inactive),2.09 (inactive),1.39 (inactive),1.18
C=C(COC)/C(=C/C[C@H](OC(C)=O)c1ccc(CO)o1)c1cnc2ccccc2c1,0.615 (inactive),0.915,0.283,0.788,-0.957,-1.42,-0.182,0.117,0.411 (inactive),0.624,-0.271,0.445 (inactive),0.441,-1.24 (inactive),1.04 (inactive),-7.31 (inactive),-0.819 (inactive),1.48 (inactive),0.383 (inactive),0.981
O=c1n(-c2ccccc2)c(=O)n2n1CC(COc1ccccc1)=C1[C@@H](CCc3ccccc3)OB(O)C[C@@H]12,-0.0712 (inactive),-1.03,1.81,0.0728,-0.28,-0.0893,-0.364,-0.251,1.31 (inactive),-0.555,0.615,-0.665 (inactive),0.312,-2.19 (inactive),-0.933 (inactive),0.91 (inactive),-0.424 (inactive),2.4 (inactive),1.4 (inactive),-0.672
COC(=O)C(CC#Cc1ccc2c(c1)[C@]1(C(=O)N2)[C@H](C(=O)O)[C@H]2C(=O)O[C@H](c3ccccc3)[C@H](c3ccccc3)N2[C@@H]1c1ccc(OCCO)cc1)C(=O)OC,0.164 (inactive),0.396,2.54,0.313,1.27,-2.5,-3.54,-0.532,0.587 (inactive),-0.746,0.171,0.7 (inactive),0.821,-0.842 (inactive),1.22 (inactive),-15.4 (active),0.338 (inactive),1.6 (inactive),1.72 (inactive),-2.37
COc1ccc([Si](C)(C)[C@H]2[C@H](CC(=O)N(CCO)Cc3ccccc3)O[C@@]3(C(=O)N(Cc4ccc(N5CCOC5=O)cc4)c4ccccc43)[C@@H]2C)cc1,-0.23 (inactive),1.34,-0.832,1.17,-0.721,-0.931,0.17,1.51,0.647 (inactive),-1.19,0.188,-1.36 (inactive),-0.292,-0.693 (inactive),-1.98 (inactive),0.374 (inactive),2.73 (inactive),1.42 (inactive),1.29 (inactive),-2.8
C=CCC(OC(C)=O)[C@@H]1[C@@H](N(Cc2ccc(-c3cccc(C(F)(F)F)c3)o2)C(=O)c2ccc(-c3ccccc3)cc2)c2cc(OCCCO)ccc2N1C(=O)Cc1ccc(OC)cc1 (stereo not given in full),1.06 (inactive),2.21,0.161,0.935,1.29,1.18,0.72,3.72,0.0243 (inactive),-0.598,1.36,0.797 (inactive),0.421,0.0438 (inactive),1.29 (inactive),0.0258 (inactive),-0.93 (inactive),1.98 (inactive),1.21 (inactive),1.32
C=C(COC)C(=O)CC[C@@H](OC(=O)c1ccccc1-c1ccccc1C(=O)O)c1cccc(OCCO)c1,1.34 (inactive),-0.986,0.467,0.649,-0.441,-1.99,-1.43,0.0537,0.469 (inactive),-0.0226,1.4,1.2 (inactive),0.417,-0.749 (inactive),0.0335 (inactive),-0.733 (inactive),0.291 (inactive),1.16 (inactive),0.755 (inactive),0.458
C=CC[C@]1(C(=O)N2CCCCC2)COC(c2ccc(OCCCO)cc2)=N1,-0.256 (inactive),-3.57,-1.48,1.98,-2.29,-3.6,-2.3,-0.223,0.322 (inactive),-0.749,-0.435,-0.585 (inactive),1.55,-6.59 (inactive),-0.863 (inactive),-0.0606 (inactive),0.474 (inactive),2.98 (inactive),0.693 (inactive),0.909
COCCCNC(=O)[C@@]1(C)c2ccccc2C(=O)N(Cc2cc(F)cc(C(F)(F)F)c2)[C@H]1c1ccc(CO)cc1,-1.4 (inactive),0.42,-0.0292,0.604,-0.176,0.534,-0.0765,1.32,0.0832 (inactive),-0.69,0.659,0.914 (inactive),-0.0724,0.416 (inactive),1.09 (inactive),0.408 (inactive),1.35 (inactive),1.04 (inactive),0.359 (inactive),1.31
COCCCN1C(=O)[C@@]2(Cc3ccccc31)c1ccccc1C(=O)N(Cc1ccccc1Cl)[C@H]2c1ccc(CO)cc1,0.163 (inactive),1.65,1.54,-0.414,0.0836,0.712,0.485,1.58,1.33 (inactive),0.15,0.828,-0.306 (inactive),-0.384,-0.846 (inactive),0.686 (inactive),-12.4 (active),-0.921 (inactive),0.56 (inactive),0.891 (inactive),0.902
COc1ccc([Si](C)(C)[C@@H]2[C@@H](CC(=O)N3CCC[C@H]3CO)O[C@]3(C(=O)N(Cc4ccc(I)cc4)c4ccccc43)[C@H]2C)cc1,0.932 (inactive),4,-0.298,2.59,-2.95,-2.58,-4.35,2.47,1.67 (inactive),-1.04,-0.818,-2.59 (inactive),-1.37,-1.91 (inactive),-2.56 (inactive),0.413 (inactive),-0.289 (inactive),1.66 (inactive),0.78 (inactive),-2.59
CCCCC(=C=CC[C@H](O)c1cccc(OCCO)c1)CCO,0.362 (inactive),-1.64,1.13,1.07,-0.693,-1,-0.257,0.733,0.439 (inactive),0.12,-0.0531,1.7 (inactive),0.529,-1.41 (inactive),1.31 (inactive),-0.802 (inactive),-0.114 (inactive),1.3 (inactive),0.749 (inactive),0.837
O=C1O[C@@H](c2ccccc2)[C@@H](c2ccccc2)N2[C@@H](c3ccc(OCCO)cc3)[C@]3(C(=O)Nc4ccc(C#CC5(O)CCCCCC5)cc43)[C@@H](C(=O)NC[C@H](O)c3ccccc3)[C@H]12,1.14 (inactive),0.427,0.71,1.71,0.394,-0.987,0.208,-1.7,0.548 (inactive),-0.535,-0.197,0.883 (inactive),0.18,0.842 (inactive),0.786 (inactive),0.935 (inactive),2.1 (inactive),1.06 (inactive),1.12 (inactive),0.966
COC(=O)c1c(CC[C@@H](CO)NC(=O)Nc2ccc(OC)cc2)oc(C(=O)Cc2ccccc2)c1C(=O)OC,0.649 (inactive),-2.22,-1.27,1.01,-0.255,-0.581,0.141,-0.115,0.695 (inactive),-0.204,0.212,0.367 (inactive),-0.325,-2.3 (inactive),0.955 (inactive),-1.09 (inactive),1.22 (inactive),1.46 (inactive),0.987 (inactive),0.173
C=C[C@H](OC)[C@@H](OC(=O)Nc1ccc(OC)cc1)c1ccc(OC)c(O)c1,-1.92 (inactive),-2,0.29,0.922,-0.737,0.478,0.294,-0.638,1.02 (inactive),0.756,0.206,0.304 (inactive),0.895,-1.01 (inactive),1.12 (inactive),0.465 (inactive),0.0923 (inactive),1.89 (inactive),1.29 (inactive),1.15
